Most compounds without a hit are left out; they make up all but 2.8% or so of the library.
KKLEB cytotox: counter-screen for CF NF-kB inhibitors: cytotoxicity; KKLEB CF airway cells viability, ATPlite luminescence, overnight; hits give low values; cells stimulated with P. aeruginosa culture filtrate; activity change (cytotoxicity), % at 5 µM; hit rate 0.36% among 360,000; AID 602141;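 active = corrected activity change at or below -50% at 5 µM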
HIF-2a block: blocks HIF-2a reporter activity; 786-0 RCC cells HIF-2a reporter, luciferase luminescence, overnight; inhibition, % at 18.8 µM; hit rate 0.72% among 360,000; AID 624352;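 active = inhibition of the luminescence signal of 40% or more relative to plate controls, in a single-dose primary screen at 18.75 µM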
CF NFkB inh: blocks PAF-induced NF-kB reporter in cystic fibrosis cells; KKLEB NF-kB-GFP reporter, GFP fluorescence overnight; inhibition, % at 5 µM; hit rate 0.86% among 360,000;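 active = at least 50% inhibition at 5 µM, scaled per plate between neutral and stimulator controls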;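 note: PAF is a Pseudomonas aeruginosa culture filtrate used as stimulus; plate controls were PAF-stimulated DMSO wells for no effect and unstimulated DMSO wells for full effect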
MITF TRPM1 inh: inhibitors of MITF-driven TRPM1 promoter in melanoma cells; AID 488899; hit rate 0.83% among 330,000; SK-MEL-5 TRPM1 promoter luciferase, 24 h; inhibition, % at 12.5 µM;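 active = mean inhibition across replicates of 60% or more, whatever share of single replicates reaches that level; inconclusive = some that reach 60%, reason not given; inactive = mean inhibition across replicates below 60%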
Peg3 prom inh-1: inhibitors of Peg3 promoter; HeLa PEG-Prom luciferase reporter, luminescence, overnight; inhibition, % at 20 µM; hit rate 1.7% among 360,000; AID 588405;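 active = inhibition of at least 50% at 20 µM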
Shn3 3UTR inh: Schnurri-3 reporter inhibition in Clone20 osteoblasts | inhibition, % at 12.5 µM | Clone20 osteoblast Shn3 3'UTR firefly luciferase, 24 h | AID 588674 | hit rate 0.52% among 360,000;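 active = mean inhibition of at least 75% with every replicate also reaching 75%; inconclusive = mean inhibition at least 75% but some replicate below; inactive = mean inhibition below 75%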;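 note: 0% = median of neutral control wells and 100% = pilot-screen positive control compound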
Peg3 prom inh-2: Peg3 promoter inhibition confirmation; shares compounds with Peg3 prom inh-1; HeLa PEG-Prom luciferase reporter, luminescence, overnight; inhibition, % at 20 µM; hit rate 84% among 1,300;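 active = at 20 µM dose, 40% or more inhibition averaged across four replicates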
Starred values were filed as active, the others as inactive; u = inconclusive; x = no result shown; ! = repeats disagree.

SMILES	KKLEB cytotox	HIF-2a block	CF NFkB inh	MITF TRPM1 inh	Peg3 prom inh-1	Shn3 3UTR inh	Peg3 prom inh-2
CN(Cc1ccccc1)C(=O)c1ccc(NC(=O)Cc2cccc(NC(=O)C3CCCN(C(=O)C4CCCC4)C3)c2)cc1 (stereo not given)	20.3	-4.0	-1.4	13.4	1.5	-3.9	x
CCN1CCN(Cc2ccc(NC(=O)c3ccc(C)c(NC(=O)C[C@@H]4NC(=O)[C@H](Cc5ccccc5)NC4=O)c3)cc2C(F)(F)F)CC1	0.0	-8.3	47.1	5.6	9.8	-3.4	x
COc1cccc(/C=N/NC(=O)c2c(C)nc3ccc(Cl)cn23)c1O	-0.2	2.1	-14.0	70.5*	56.2*	89.7*	71.1*
C=Cn1ccnc1CC(O)c1ccc(OC)cc1 (stereo not given)	-2.9	3.7	-10.4	0.7	7.0	-12.8	x
Cc1nn(C)cc1S(=O)(=O)NCc1ccc2c(c1)OCO2	0.2	16.2	-11.3	9.9	-10.2	-4.9	x
Cc1ccc(S(=O)c2ccc([N+](=O)[O-])c3nonc23)cc1 (stereo not given)	-3.8	0.0	-10.2	x	51.3*	4.9	98.5*
CC(=O)NC(c1ccc(Cl)cc1)c1ccc2cccnc2c1O (stereo not given)	-32.5	16.7	6.1	54.9	60.2*	87.3*	70.3*
O=C(NCc1ccco1)C1CCN(C(=O)c2cc3sccc3n2Cc2ccc(F)cc2)CC1	-4.5	-6.9	5.2	1.0	4.9	51.1	x
O=C(NCCC1=CCCCC1)c1cc(-c2ccccn2)nc2ccccc12	-2.4	17.6	2.6	2.0	1.6	-2.2	x
CCc1c(C)sc(NC(=O)c2ccoc2C)c1C(N)=O	-13.4	-142.7	-8.1	-17.1	-109.8	-3.5	x
CNc1cncc(-c2cccc(C(=O)NC3CC3)c2)n1	4.5	-35.9	4.1	x	-32.4	-6.6	x
Cc1ccc(OCC(=O)Nc2cnn(CCCC(=O)O)c2)c([N+](=O)[O-])c1	-4.3	8.2	-15.2	2.0	-8.0	4.0	x
COc1cccc(CNC(=O)Cn2cc([N+](=O)[O-])cn2)c1	5.9	8.5	-12.3	1.6	4.2	1.9	x
Cc1cc(NC(c2ccc(Cl)cc2)c2ccc3cccnc3c2O)no1 (stereo not given)	-0.2	14.3	-12.2	77.6*	52.8*	88.7*	63.2*
CN(C)c1ccc(NC(=S)c2ccccn2)cc1	-55.1*	54.3*	-11.0	78.6*	90.4*	61.9	66.4*
Cc1ccc(S(=O)(=O)NCC(=O)OCC(=O)NCc2ccc3c(c2)OCO3)cc1	-12.6	-2.6	13.1	-3.4	0.1	-18.5	x
CCOC(=O)c1c(NC(=O)COc2ccccc2F)sc2c1CC(C)(C)NC2(C)C	-11.2	3.8	23.2	71.2*	85.5*	-22.9	79.9*
CCC(=O)Nc1ccc(C(=O)CN2C(=O)NC3(CCCCCC3)C2=O)cc1	11.5	7.9	-12.3	0.9	1.8	5.7	x
Cc1ccc(C(=O)Nc2nc3ccccc3[nH]2)cc1	-51.9*	63.0*	-8.9	73.2*	70.5*	32.2	63.5*
Cn1nnnc1SCc1nc2scc(-c3ccc(Cl)cc3)c2c(=O)[nH]1	-6.7	1.3	7.4	6.2	4.3	30.0	x
O=C(NC(=S)NNC(=O)c1cccs1)c1ccccc1	3.4	-51.2	0.9	32.1	-20.3	3.0	x
Cn1cccc1-c1cc(C(=O)N/N=C/c2cc(Br)ccc2O)[nH]n1	6.8	3.2	3.8	62.0*	58.2*	80.0	62.4*
CCN(Cc1ccccc1)S(=O)(=O)c1ccc(C(=O)N(CCCN(C)C)c2nc3cc4c(cc3s2)OCCO4)cc1	-3.2	-42.2	-9.5	44.6	53.3*	-18.0	72.5*
COc1cccc(CN2CC(C(=O)NC3CCC3)CCC2=O)c1 (stereo not given)	5.7	-12.0	5.2	-0.2	3.9	16.6	x
COC1=C(Br)C(=O)c2ncccc2C1=O	9.4	72.0*	-0.8	65.0*	100.5*	60.9	99.2*
SMILES	KKLEB cytotox	HIF-2a block	CF NFkB inh	MITF TRPM1 inh	Peg3 prom inh-1	Shn3 3UTR inh	Peg3 prom inh-2
Cn1c(=O)c(Oc2cc(Cl)cc(Cl)c2)nc2ccccc21	-9.5	13.2	10.2	0.0	68.0*	-1.7	35.9
CCCC(=O)NC(c1ccc(N(C)C)cc1)c1ccc2cccnc2c1O (stereo not given)	-3.0	8.0	16.4	72.6*	56.6*	91.1*	68.2*
COc1ccc(CN(C)C(=O)CCNS(=O)(=O)c2ccccc2)c(OC)c1	-3.4	7.1	-6.3	x	0.4	10.6	x
O=C(c1ccc(Cl)cc1)N1CCN(c2ccc([N+](=O)[O-])c(NCc3cccnc3)c2)CC1	-0.1	33.2	4.8	9.2	55.0*	18.8	48.6*
O=C(N/N=C/c1cc([N+](=O)[O-])ccc1O)c1ccc(COc2ccc3c(c2)CCC3)o1	-21.0	-23.8	44.6	47.4	52.0*	87.8*	45.0*
CC(=O)COc1cc2c(-c3cc4ccccc4o3)cc(=O)oc2cc1C	1.8	4.4	-193.3	-8.0	56.4*	8.4	35.9
O=C(Nc1cc(F)cc(F)c1)c1ccc(NCCc2ccccc2)c([N+](=O)[O-])c1	-5.1	18.9	-0.3	13.7	18.5	-1.6	x
Cc1nc(Nc2ccc(F)cc2)nc(Nc2ccc(F)cc2)c1[N+](=O)[O-]	-26.6	17.6	17.7	15.4	14.7	-1.7	x
CSc1ccc2c(c1)C(N1CCN(C)CC1)Cc1ccccc1S2 (stereo not given)	-12.8	-4.5	37.3	31.0	81.7*!	1.5	84.5*
C=CCn1c(Oc2cc(C)ccc2C)nc2c1c(=O)n(C)c(=O)n2C	-14.2	18.9	26.7	0.5	-2.0	-8.9	x
Cc1ccc(C)c(NC(=O)COC(=O)c2ccc3c(c2)OCCO3)c1	4.4	11.7	12.6	-6.8	-8.3	-0.6	x
COc1cc(OC)cc(-c2c(-c3cccs3)c3cc(-c4ccc(OCc5ccccc5)cc4)ccc3n2C)c1	-10.8	-1.1	1.5	-7.1	28.8	-1.9	x
COC(=O)c1ccc(CNC(=O)Cn2cnc3c(NCc4ccccc4)ncnc32)cc1	2.9	-4.1	-13.7	2.1	63.3*	10.0	47.1*
Cc1ccccc1S(=O)(=O)NC(=NCc1ccc(F)cc1)c1ccccc1	1.9	11.5	-3.7	-3.0	15.2	-5.0	x
CCc1ccc(S(=O)(=O)Nc2ccc(-c3ccc4nnc(C)n4n3)cc2)s1	2.9	-3.0	-8.3	-6.9	4.8	17.3	x
CCOc1cc(/C=N/Nc2nc(-c3cccc(S(=O)(=O)N4CCCC4)c3)cs2)ccc1O	23.3	8.9	-16.0	2.2	51.6*	40.0	47.0*
CC(O)CNc1nc2sc3c(c2c(=O)n1CCc1ccccc1)CCCCC3 (stereo not given)	-3.2	-163.9	6.1	-33.3	-84.8	-12.0	x
Cc1nc(SCC(=O)Nc2ccc(S(=O)(=O)N3CCOCC3)cc2)c2c(C)c(C)sc2n1	-25.8	-3.5	37.3	29.4	70.0*	-0.1	39.7

Screening data as filed in PubChem BioAssay.
